From the supplement of paper PMC8728848
Only a selection was taken, and the strongest signals are over-represented in it overall.

Experiments:
Assay in all cases: glycan array binding signal (z-score within array); higher = stronger binding
Gal(a1-4)Gal(b1-4)GlcNAc = conditions: glycan notation: IUPAC condensed, linker removed
How it was run: (§1)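 From the Consortium for Functional Glycomics database, 3228 arrays were curated, keeping only those whose protein sequence was available. Binding is given as a within-array Z-score averaged across arrays sharing a protein sequence and across linkers. Negative Z-scores can be read as non-binding.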

Gal(a1-6)Glc = conditions: glycan notation: IUPAC condensed, linker removed
How it was run: as §1

Gal(b1-2)Gal = conditions: glycan notation: IUPAC condensed, linker removed
How it was run: as §1

[1] = tested on: Gal(a1-3)[Gal(a1-4)]Gal(b1-4)GlcNAc; conditions: glycan notation: IUPAC condensed, linker removed
How it was run: as §1

Gal(a1-4)Gal(b1-4)Gal = conditions: glycan notation: IUPAC condensed, linker removed
How it was run: as §1

Gal(a1-4)GlcNAc = conditions: glycan notation: IUPAC condensed, linker removed
How it was run: as §1

[2] = tested on: Gal(b1-3)GalNAc(b1-3)Gal(a1-4)Gal(b1-4)Glc; conditions: glycan notation: IUPAC condensed, linker removed
How it was run: as §1

Gal(a1-3)Gal(b1-4)Glc = conditions: glycan notation: IUPAC condensed, linker removed
How it was run: as §1

Gal(a1-3)Gal = conditions: glycan notation: IUPAC condensed, linker removed
How it was run: as §1

[3] = tested on: Gal(b1-3)GalNAc(a1-3)[Fuc(a1-2)]Gal(b1-4)GlcNAc; conditions: glycan notation: IUPAC condensed, linker removed
How it was run: as §1

Gal(a1-3)GalNAc = conditions: glycan notation: IUPAC condensed, linker removed
How it was run: as §1

[4] = tested on: Gal(a1-3)Gal(b1-4)[Fuc(a1-3)]GlcNAc(b1-2)Man(a1-3)[Gal(a1-3)Gal(b1-4)[Fuc(a1-3)]GlcNAc(b1-2)Man(a1-6)]Man(b1-4)GlcNAc(b1-4)GlcNAc; conditions: glycan notation: IUPAC condensed, linker removed; mutation: R125K
How it was run: as §1

[5] = tested on: Gal(a1-3)Gal(b1-4)[Fuc(a1-3)]GlcNAc; conditions: glycan notation: IUPAC condensed, linker removed; mutation: R125K
How it was run: as §1

Gal(a1-4)Gal(b1-4)Glc = conditions: glycan notation: IUPAC condensed, linker removed
How it was run: as §1

[6] = tested on: Gal(b1-3)Gal(b1-4)GlcNAc(b1-2)Man(a1-3)[Gal(b1-3)Gal(b1-4)GlcNAc(b1-2)Man(a1-6)]Man(b1-4)GlcNAc(b1-4)GlcNAc; conditions: glycan notation: IUPAC condensed, linker removed
How it was run: as §1

Gal(b1-3)GalNAc(b1-3)Gal = conditions: glycan notation: IUPAC condensed, linker removed; mutation: R125K
How it was run: as §1

[7] = tested on: Gal(b1-3)GalNAc(b1-3)Gal(b1-4)Glc; conditions: glycan notation: IUPAC condensed, linker removed
How it was run: as §1

[8] = tested on: Gal(a1-4)Gal(b1-4)GlcNAc(b1-3)Gal(b1-4)Glc; conditions: glycan notation: IUPAC condensed, linker removed
How it was run: as §1

[9] = tested on: Gal(a1-3)Gal(b1-4)GlcNAc(b1-3)GalNAc; conditions: glycan notation: IUPAC condensed, linker removed
How it was run: as §1

Gal(a1-3)Gal(b1-4)GlcNAc = conditions: glycan notation: IUPAC condensed, linker removed
How it was run: as §1

Chain of CHI3L1 (Homo sapiens), P36222 (P36222 whole entry): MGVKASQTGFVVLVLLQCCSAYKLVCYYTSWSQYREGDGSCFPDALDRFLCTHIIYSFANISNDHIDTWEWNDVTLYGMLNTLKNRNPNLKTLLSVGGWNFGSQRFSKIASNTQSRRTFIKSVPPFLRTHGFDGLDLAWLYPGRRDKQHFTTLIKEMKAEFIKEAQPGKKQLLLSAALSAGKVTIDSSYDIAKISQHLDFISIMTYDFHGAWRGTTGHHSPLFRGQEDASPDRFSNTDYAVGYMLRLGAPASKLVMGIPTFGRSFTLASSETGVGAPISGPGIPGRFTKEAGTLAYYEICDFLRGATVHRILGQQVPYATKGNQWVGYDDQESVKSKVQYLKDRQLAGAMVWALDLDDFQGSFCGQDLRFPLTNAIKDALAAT
Chain of 6RG (Lolium perenne) (chain, as listed by the source): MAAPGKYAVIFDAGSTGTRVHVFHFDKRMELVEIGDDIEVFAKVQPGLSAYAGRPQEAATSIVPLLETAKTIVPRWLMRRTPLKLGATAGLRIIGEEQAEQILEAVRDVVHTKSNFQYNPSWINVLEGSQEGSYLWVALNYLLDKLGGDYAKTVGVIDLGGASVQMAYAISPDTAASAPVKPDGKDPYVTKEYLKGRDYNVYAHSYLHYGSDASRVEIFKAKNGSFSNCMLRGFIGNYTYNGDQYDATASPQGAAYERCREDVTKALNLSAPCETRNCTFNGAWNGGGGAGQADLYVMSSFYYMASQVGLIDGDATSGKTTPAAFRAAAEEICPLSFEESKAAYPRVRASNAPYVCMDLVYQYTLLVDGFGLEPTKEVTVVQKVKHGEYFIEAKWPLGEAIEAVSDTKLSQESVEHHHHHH
Chain of C3b (Homo sapiens), P01024 (P01024 23-667): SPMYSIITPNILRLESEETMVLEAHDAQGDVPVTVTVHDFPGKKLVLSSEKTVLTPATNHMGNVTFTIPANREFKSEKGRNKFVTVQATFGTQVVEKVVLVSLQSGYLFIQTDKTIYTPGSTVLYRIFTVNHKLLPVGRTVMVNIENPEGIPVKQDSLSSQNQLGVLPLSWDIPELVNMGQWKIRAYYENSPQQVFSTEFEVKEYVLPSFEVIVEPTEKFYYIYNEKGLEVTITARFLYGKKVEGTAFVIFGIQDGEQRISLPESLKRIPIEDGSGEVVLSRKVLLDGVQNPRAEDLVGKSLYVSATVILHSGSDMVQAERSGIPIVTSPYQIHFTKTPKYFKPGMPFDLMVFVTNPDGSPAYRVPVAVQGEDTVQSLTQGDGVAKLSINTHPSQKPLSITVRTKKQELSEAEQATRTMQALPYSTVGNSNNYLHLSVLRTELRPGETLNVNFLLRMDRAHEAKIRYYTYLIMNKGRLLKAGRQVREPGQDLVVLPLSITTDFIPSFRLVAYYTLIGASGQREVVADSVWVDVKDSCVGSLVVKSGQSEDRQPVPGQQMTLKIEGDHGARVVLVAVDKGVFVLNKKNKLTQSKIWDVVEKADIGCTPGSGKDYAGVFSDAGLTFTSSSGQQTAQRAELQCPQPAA
Chain of CHT (Homo sapiens) (chain, as listed by the source): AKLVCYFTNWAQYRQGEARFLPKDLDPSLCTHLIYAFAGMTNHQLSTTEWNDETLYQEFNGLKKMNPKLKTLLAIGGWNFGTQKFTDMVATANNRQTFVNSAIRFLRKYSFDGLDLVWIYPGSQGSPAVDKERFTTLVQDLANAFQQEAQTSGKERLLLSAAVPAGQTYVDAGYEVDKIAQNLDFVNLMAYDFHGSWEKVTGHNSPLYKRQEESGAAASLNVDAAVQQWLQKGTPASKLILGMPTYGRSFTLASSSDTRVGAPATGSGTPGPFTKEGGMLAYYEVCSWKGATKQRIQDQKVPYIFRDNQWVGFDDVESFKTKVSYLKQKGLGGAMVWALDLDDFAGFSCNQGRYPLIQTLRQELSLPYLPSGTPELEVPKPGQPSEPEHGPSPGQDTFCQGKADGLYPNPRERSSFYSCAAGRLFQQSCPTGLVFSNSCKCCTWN
Chain of PILRb (Mus musculus), Q2YSF2 (Q2YSF2 entry or part of it): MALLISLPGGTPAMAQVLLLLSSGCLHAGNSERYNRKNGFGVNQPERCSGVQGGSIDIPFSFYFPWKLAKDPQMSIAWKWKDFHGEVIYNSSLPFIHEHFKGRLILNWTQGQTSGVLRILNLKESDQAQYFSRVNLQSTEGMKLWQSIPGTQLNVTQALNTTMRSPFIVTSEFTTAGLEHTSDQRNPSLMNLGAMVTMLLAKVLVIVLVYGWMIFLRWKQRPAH
Chain of PILRa (Mus musculus), Q2YSF3 (Q2YSF3 entry or part of it): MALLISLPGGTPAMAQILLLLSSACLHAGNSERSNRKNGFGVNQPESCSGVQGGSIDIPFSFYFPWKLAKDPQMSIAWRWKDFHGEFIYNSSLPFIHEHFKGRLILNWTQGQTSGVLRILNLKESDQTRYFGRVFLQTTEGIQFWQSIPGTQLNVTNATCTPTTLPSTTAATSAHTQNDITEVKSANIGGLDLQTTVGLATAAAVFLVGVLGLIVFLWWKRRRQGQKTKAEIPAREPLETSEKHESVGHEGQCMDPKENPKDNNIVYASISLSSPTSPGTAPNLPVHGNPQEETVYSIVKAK
Chain of Avaren (Actinomycete K97) (chain, as listed by the source): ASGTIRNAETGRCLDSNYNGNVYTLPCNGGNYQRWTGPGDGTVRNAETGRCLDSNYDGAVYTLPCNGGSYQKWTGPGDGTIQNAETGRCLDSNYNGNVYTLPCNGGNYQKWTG
Chain of 6RG (Lolium perenne), B9U140 (B9U140 entry or part of it): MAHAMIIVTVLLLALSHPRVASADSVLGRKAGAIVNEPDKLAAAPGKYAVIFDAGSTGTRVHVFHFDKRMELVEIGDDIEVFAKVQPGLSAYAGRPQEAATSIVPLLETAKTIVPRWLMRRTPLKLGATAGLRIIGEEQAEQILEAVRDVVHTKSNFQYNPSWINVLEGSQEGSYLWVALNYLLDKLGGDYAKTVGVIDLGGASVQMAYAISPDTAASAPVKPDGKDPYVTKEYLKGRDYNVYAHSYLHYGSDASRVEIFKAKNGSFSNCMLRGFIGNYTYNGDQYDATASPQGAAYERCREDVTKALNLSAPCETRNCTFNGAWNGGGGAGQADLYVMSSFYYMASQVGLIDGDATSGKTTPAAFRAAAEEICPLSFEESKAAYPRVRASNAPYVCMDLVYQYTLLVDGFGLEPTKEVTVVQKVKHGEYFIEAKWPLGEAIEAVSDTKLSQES
Chain of wLAT-1A (Homo sapiens), Q01650 (Q01650 whole entry): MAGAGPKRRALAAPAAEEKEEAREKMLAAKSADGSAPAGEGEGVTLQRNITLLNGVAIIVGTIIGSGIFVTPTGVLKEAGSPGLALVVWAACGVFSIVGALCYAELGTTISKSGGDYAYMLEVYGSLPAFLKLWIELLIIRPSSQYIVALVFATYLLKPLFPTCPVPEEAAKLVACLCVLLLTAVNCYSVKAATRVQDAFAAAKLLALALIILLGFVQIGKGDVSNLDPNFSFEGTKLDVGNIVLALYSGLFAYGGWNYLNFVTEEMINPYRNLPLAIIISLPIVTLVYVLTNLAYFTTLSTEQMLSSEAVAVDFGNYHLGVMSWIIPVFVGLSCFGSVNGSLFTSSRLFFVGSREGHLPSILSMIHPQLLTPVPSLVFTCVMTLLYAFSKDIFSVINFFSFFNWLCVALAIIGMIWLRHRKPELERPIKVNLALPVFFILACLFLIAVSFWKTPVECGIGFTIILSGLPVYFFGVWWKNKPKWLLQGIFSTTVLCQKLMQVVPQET
Chain of Aggrecan (Rattus norvegicus), NP_071526 (chain, as listed by the source): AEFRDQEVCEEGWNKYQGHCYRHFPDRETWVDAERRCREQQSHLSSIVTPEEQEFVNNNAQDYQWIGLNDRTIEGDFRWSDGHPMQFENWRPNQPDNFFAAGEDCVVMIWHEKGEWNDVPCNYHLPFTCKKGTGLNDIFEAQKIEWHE
Chain of Regenerating Gene IV (Homo sapiens), Q9BYZ8 (Q9BYZ8 whole entry, looked up): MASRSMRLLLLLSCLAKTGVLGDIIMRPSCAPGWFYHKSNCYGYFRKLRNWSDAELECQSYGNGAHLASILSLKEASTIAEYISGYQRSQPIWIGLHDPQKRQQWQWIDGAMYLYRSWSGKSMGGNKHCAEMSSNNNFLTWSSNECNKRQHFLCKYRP

Substance: CHI3L1 (Homo sapiens), P36222
- glycan array binding signal (z-score) (Gal(a1-4)Gal(b1-4)GlcNAc): -0.117
- glycan array binding signal (z-score) (Gal(a1-6)Glc): -0.088
- glycan array binding signal (z-score) (Gal(b1-2)Gal): -0.006

Substance: CHT (Homo sapiens)
- glycan array binding signal (z-score) ([1]; mutation: D138V, E140I): -0.162
- glycan array binding signal (z-score) (Gal(a1-4)Gal(b1-4)Gal; mutation: D138V, E140I): -0.141
- glycan array binding signal (z-score) (Gal(a1-4)GlcNAc; mutation: D138V, E140I): 0.017

Substance: Regenerating Gene IV (Homo sapiens), Q9BYZ8
- glycan array binding signal (z-score) [2]: -0.44

Substance: 6RG (Lolium perenne), B9U140
- glycan array binding signal (z-score) (Gal(a1-3)Gal(b1-4)Glc): -0.272

Substance: C3b (Homo sapiens), P01024
- glycan array binding signal (z-score) (Gal(a1-3)Gal(b1-4)Glc): 1.67
- glycan array binding signal (z-score) (Gal(a1-3)Gal): 2.77
- glycan array binding signal (z-score) (Gal(a1-4)GlcNAc): -0.904

Substance: PILRa (Mus musculus), Q2YSF3
- glycan array binding signal (z-score) (Gal(a1-3)Gal(b1-4)Glc): 0.145
- glycan array binding signal (z-score) [3]: -0.192

Substance: wLAT-1A (Homo sapiens), Q01650
- glycan array binding signal (z-score) (Gal(a1-3)GalNAc): 0.501

Substance: Siglec-8 (Homo sapiens), Q9NYZ4
- glycan array binding signal (z-score) [4]: 1.51
- glycan array binding signal (z-score) [5]: -0.444
- glycan array binding signal (z-score) [1]: -0.14
- glycan array binding signal (z-score) (Gal(a1-4)Gal(b1-4)Glc; mutation: R125K): 0.026
- glycan array binding signal (z-score) [6]: -0.073
- glycan array binding signal (z-score) (Gal(b1-3)GalNAc(b1-3)Gal): -0.035

Substance: HARE (Homo sapiens), Q8WWQ8
- glycan array binding signal (z-score) (Gal(b1-2)Gal): -0.074

Substance: 6RG (Lolium perenne)
- glycan array binding signal (z-score) (Gal(a1-4)Gal(b1-4)Gal): 6.25
- glycan array binding signal (z-score) (Gal(a1-4)Gal(b1-4)Glc): 6.7
- glycan array binding signal (z-score) [7]: 6.16

Substance: Aggrecan (Rattus norvegicus), NP_071526
- glycan array binding signal (z-score) [8]: -0.204

Substance: Avaren (Actinomycete K97)
- glycan array binding signal (z-score) (Gal(a1-3)Gal(b1-4)Glc): 0.305

Substance: PILRb (Mus musculus), Q2YSF2
- glycan array binding signal (z-score) [9]: -0.089
- glycan array binding signal (z-score) (Gal(a1-3)Gal(b1-4)GlcNAc): -0.363
- glycan array binding signal (z-score) (Gal(a1-3)Gal): 2.68
- glycan array binding signal (z-score) (Gal(a1-4)Gal(b1-4)Glc): 0.026
- glycan array binding signal (z-score) (Gal(b1-2)Gal): -0.075
- glycan array binding signal (z-score) [6]: 0.382
